Source: PubChem BioAssay
Sfp PPTase inh – inhibitors of Bacillus subtilis Sfp phosphopantetheinyl transferase; Q9F4F7; Biochemical Sfp PPTase activity, qHTS; Potency, µM, for inactives: largest response in the series, negative = inhibition, most hits filed as inhibitors; hit rate 3.5% among 310,000; AID 1490;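 further: the enzyme is Sfp with the accession as filed and its product quenches rhodamine fluorescence; 0% = enzyme reaction without inhibitor and -100% = no enzyme wells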
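With Hepes-Na pH 7.6 buffer containing 10 mM MgCl2, Sfp (15 nM) modified BHQ-2-YbbR (12.5 uM) using rhodamine-CoA (5 uM). Two reads 30 minutes apart at 525/598 nm yielded each well's rate.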
GRP78 ERSR act – induces the endoplasmic reticulum stress response in human glioma cells; AID 602332; U87-MG GRP78 promoter luciferase reporter, 16 h; Potency, µM, inactives show at the top dose activation, actives largely listed as activators; hit rate 0.02% among 420,000; further: series mostly up to about 76 µM; % of control where 0% means no effect; nearly all actives have a fitted effect of over 35% in size
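Stably transfected U87-MG glioma cells carrying a GRP78-based luciferase sensor; 16 h compound incubation. Luminescence end-point read 10 min after Bright-Glo addition at room temperature.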
VDR inhibitor – inhibitors of human vitamin D receptor; P11473; VDR-SRC2-3 peptide fluorescence polarization, 2 h; Potency, µM, for inactives: max response, negative = inhibition, most hits filed as inhibitors; hit rate 0.93% among 400,000; AID 504847; further: on the % scale 0 is the no-effect control and ±100 the full control effect
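Signal is fluorescence polarization, reporting how far test compounds block the interaction of VDR with the SRC2-3 coregulator peptide after a 2 h room-temperature incubation.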
ALOX12 inh – blocks human arachidonate 12S-lipoxygenase | purified 12hLO, xylenol orange hydroperoxide absorbance | P18054 | Potency, µM (series often up to 108 µM), for the others: top-dose activity change, negative = inhibition, usual class: inhibitors | AID 1671190 | hit rate 1.1% among 580,000; further: on the % scale 0 is the no-effect control and ±100 the full control effect
Target sequence (P18054 whole entry, looked up): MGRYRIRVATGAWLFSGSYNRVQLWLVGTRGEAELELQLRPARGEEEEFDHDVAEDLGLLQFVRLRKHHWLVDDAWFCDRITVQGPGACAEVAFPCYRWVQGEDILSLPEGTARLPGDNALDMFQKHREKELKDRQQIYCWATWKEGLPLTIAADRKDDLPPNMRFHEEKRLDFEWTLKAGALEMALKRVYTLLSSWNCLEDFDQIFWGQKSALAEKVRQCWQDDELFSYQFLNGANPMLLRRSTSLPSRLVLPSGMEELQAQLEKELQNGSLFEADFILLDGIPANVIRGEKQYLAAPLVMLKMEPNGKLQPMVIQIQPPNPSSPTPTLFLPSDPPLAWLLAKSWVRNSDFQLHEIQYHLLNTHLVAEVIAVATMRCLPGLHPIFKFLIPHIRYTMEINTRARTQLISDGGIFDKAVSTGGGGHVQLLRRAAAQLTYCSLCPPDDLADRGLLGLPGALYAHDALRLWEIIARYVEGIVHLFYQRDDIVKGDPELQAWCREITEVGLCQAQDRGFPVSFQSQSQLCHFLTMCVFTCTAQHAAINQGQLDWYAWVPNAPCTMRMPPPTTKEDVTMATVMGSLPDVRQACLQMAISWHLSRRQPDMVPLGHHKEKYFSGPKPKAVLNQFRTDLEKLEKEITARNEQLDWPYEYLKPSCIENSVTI
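Purified human 12hLO at 150 nM in 25 mM Hepes, 0.01% Triton X-100, pH 7.0, preincubated 15 min at room temperature with compound. Reaction started with 40 uM arachidonic acid, 30 min at room temperature. Hydroperoxide measured by Fe-xylenol orange, 573/405 nm absorbance ratio.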
G9a block – G9a (human) methyltransferase inhibition; Q96KQ7; G9a H3K9 monomethylation, AlphaScreen, 2 h; Potency, µM (top dose mostly 102 µM), without a hit: at the top dose activity, negative = inhibition, actives largely listed as inhibitors; hit rate 8.8% among 350,000; further: on the % scale 0 is the no-effect control and ±100 the full control effect; nearly all actives have a fitted effect of over 75% in size
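Using a bead-based AlphaScreen, monomethylated H3K9 product from 2 h room-temperature reactions (G9a 20 nM, peptide 500 nM, SAM 20 uM) was detected with 0.5 ug/mL rabbit anti-H3K9me1 antibody.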
Starred values were filed as active, the others as inactive; i = inactive; ? = inconclusive; nt = no result shown; ! = not active in a repeat; [ ] = remark or other dose. This excerpt belongs to a sample that is enriched for hits. The call rests on the fitted dose curve; in most records, active means well fitted curve in the direction sought with a large enough effect; inconclusive means small, poorly fitted or top-dose-only effect, or another doubt; inactive means no such curve, though single readings can be large; an effect the other way counts as inactive or inconclusive. Potency means the concentration at half of the fitted maximal effect.

SMILES	Sfp PPTase inh	GRP78 ERSR act	VDR inhibitor	ALOX12 inh	G9a block
COc1ccc(C(C)=O)c(OCc2cc(Br)ccc2OC)c1	nt	nt	nt	-15.4%	nt
Cc1cccc(NC(=O)c2nc(-c3ccccc3)oc2C)n1	nt	nt	nt	0.5%	nt
CCOc1ccc(NC(=O)Cn2cc(C(=O)CC)c3ccccc32)cc1	1.8%	3.2%	79.4µM*	nt	13.2%
O=C1c2ccccc2CCC1C(Sc1ccccc1)c1ccc(Cl)cc1 (stereo not given)	nt	nt	nt	4.3%	nt
CC(C)c1ccc(NC(=O)COC(=O)C2CCN(c3ccc(C(F)(F)F)cn3)CC2)cc1	nt	nt	nt	-24.0%	nt
N#Cc1c(SCC(=O)Nc2ccc(Cl)cc2Cl)nc(N2CCOCC2)c2c1CCCC2	nt	nt	nt	-24.2%	nt
COc1ccc(OC)c(NC(=O)c2cccc3c2C(=O)N(C2CCCCC2)C3)c1	0.8%	-3.3%	22.4µM*!	?	?
O=C(Cc1ccccc1)NC(NNc1ccccc1)(C(F)(F)F)C(F)(F)F	8.6%	-0.7%	?	?	10µM*
Cn1c(=O)c2c(nc(CN3CCc4ccccc4C3)n2Cc2cccc(Cl)c2)n(C)c1=O	-6.5%	0.2%	?	?	8.91µM*
O=C(O)C(c1c[nH]c2cc(CO)ccc12)N1CCN(Cc2cccs2)CC1 (stereo not given)	nt	nt	nt	-4.0%	nt
CCN(CC(=O)Nc1ccccc1C(F)(F)F)C(=O)c1cc(-c2cccs2)nn1-c1ccccc1	-5.1%	-2.2%	-11.7%	-0.2%	nt
COc1ccc([N+](=O)[O-])cc1/C=N/NC(=O)c1nonc1N	11.7%	-0.2%	-6.0%	-18.5%	5.0%
O=C(c1cc2cc([N+](=O)[O-])ccc2oc1=O)N1CCN(c2ccccc2)CC1	nt	nt	nt	0.8%	nt
COCCCNCCCOc1ccc(Cl)cc1C(C)(C)C	?	-5.2%	-13.9%	?	?
O=C1C=CC2=C3c4cc(O)c(O)cc4C[C@]3(O)COC2=C1	-109.2%	2.3%	11.2µM*	nt	?
Cc1sc2nc(CSc3ccc([N+](=O)[O-])cc3)[nH]c(=O)c2c1C	50.1µM*	nt	nt	nt	?
Cc1cc(C(C)(C)C)ccc1OCCCCN1CCCC1	4.7%	-5.6%	0.6%	-20.2%	?
COc1ccccc1CNS(=O)(=O)c1ccc(-n2cnnn2)c(OC)c1	-9.4%	-3.8%	10.4%	28.1%	28.2µM*
CC1CCCN(C(=S)SCC(=O)c2cc(Br)cc(Br)c2O)C1 (stereo not given)	?	4.3%	-0.3%	6.31µM*	?
COc1ccc(N2C(=O)CC(Sc3nc4ccccc4s3)C2=O)cc1 (stereo not given)	7.1%	-12.6%	6.2%	-2.5%	25.1µM*
O=C(Nc1cccc(Cl)c1)c1nc2ccccc2nc1N1CCOCC1	nt	nt	nt	-3.4%	nt
Cc1cccc(-n2cc(CN(C)C(C)c3ccon3)c(-c3cccc(F)c3)n2)c1 (stereo not given)	nt	nt	nt	-1.6%	nt
O=C1N=c2ccccc2=C1c1c(O)[nH]c2c(C(F)(F)F)cccc12	4.4%	-2.4%	35.5µM*	?	-16.5%
O=C(O)c1ccccc1C(=O)Nc1ccccc1NC(=O)c1ccccc1C(=O)O	nt	-6.7%	11.2%	?	nt
C#CCOCCOCCOCCNc1nc(N2CCOCC2)nc(N2CCN(C(=O)[C@H]([C@@H](C)CC)n3cc(CCCN=C(N)N)nn3)CC2)n1	-5.1%	-5.4%	-7.3%	?	50.1µM*
SMILES	Sfp PPTase inh	GRP78 ERSR act	VDR inhibitor	ALOX12 inh	G9a block
CCc1ccc2nc(N(CCCN(C)C)C(=O)c3ccc(S(=O)(=O)N4CCCc5ccccc54)cc3)sc2c1	35.5µM*	-13.8%	-23.0%	?	39.8µM*
CCCC(=O)NC(=S)Nc1ccc(N2CCN(C(=O)c3cccs3)CC2)cc1	11.5%	-1.8%	11.8%	-26.3%	39.8µM*
Fc1ccccc1/C=N/Nc1nn[nH]n1	?	-4.5%	20.5%	?	20µM*
CCN(c1ccc2sc(C(=O)NCCC(C)C)cc2c1)S(C)(=O)=O	nt	nt	nt	6.2%	nt
Cc1ccc(S(=O)(=O)N/N=C/c2ccc(O)c(O)c2)cc1[N+](=O)[O-]	?	0.0%	10.8%	50.1µM*	35.5µM*
CCC(C)NC(=O)C(C)NC(=O)NCCNC(=O)C1CC1 (stereo not given)	nt	nt	nt	-8.2%	nt
CCN(CC)S(=O)(=O)c1ccc(Cl)c(C(=O)Nc2ccc(Cl)cc2[N+](=O)[O-])c1	13.4%	-5.2%	-2.8%	-23.5%	8.91µM*
CNc1ccc(/C=C/C(=O)c2cccc3ccccc23)cc1[N+](=O)[O-]	-0.1%	-3.5%	-5.6%	-24.1%	10µM*
CN(C)S(=O)(=O)c1cc(NC(=O)CN2CCN(c3ccc(O)cc3)CC2)ccc1Cl	-98.6%	-4.6%	-5.6%	?	3.98µM*
CCCCOc1ccc(-c2ncc(N)cn2)cc1	6.4%	4.5%	-3.5%	86.2%	-5.3%
COc1ccc(N(Cc2cc(=O)[nH]c3ccccc23)C(C)=O)cc1	2.4%	-1.4%	-10.8%	-14.7%	?
COc1ccc(-n2cc(CNCCc3ncc(C)[nH]3)c(-c3ccccc3Cl)n2)cc1	-5.2%	-4.7%	13.8%	11.0%	35.5µM*
O=C(NCc1cc(Br)cc(Br)c1OC(=O)c1ccccc1[N+](=O)[O-])c1ccccc1	16.6%	-2.4%	-7.2%	-20.3%	39.8µM*
COc1ccc(N2CCOCC2)c(NC(=O)c2ccc(Br)o2)c1	-8.0%	-6.5%	-14.9%	2.5%	?
CC(C)c1nc2oc3c(NCCN(C)C)ncnc3c2c2c1COC(C)(C)C2	nt	nt	nt	-51.9%	nt
CCN1CCCC1CNC(=O)c1ccc(N2CCOCC2)c(NS(=O)(=O)c2ccc(OC)cc2)c1 (stereo not given)	8.8%	0.0%	5.1%	-22.9%	50.1µM*
Cc1c(Cl)cn2c(=O)cc(CN3CCN(c4ccccc4)CC3)nc2c1Cl	-25.1%	-2.0%	23.8%	7.9%	39.8µM*
CCC(C)(C)NCc1cc(=O)oc2c(C)c(O)ccc12	nt	nt	nt	5.5%	nt
CCN(CC)S(=O)(=O)c1ccc(/C=C/C(=O)Nc2ccc(N3CCOCC3)cc2)cc1	9.3%	-5.9%	-6.5%	-8.3%	44.7µM*
NC(=O)COC(=O)c1cc(-c2cccs2)nn1-c1ccccc1	14.4%	-2.4%	-10.0%	-6.1%	-3.4%
CC1(C)CC(=O)C(C=NCCN2CCN(C(=S)NC3CCCCC3)CC2)=C(O)C1	79.4µM*	-2.1%	-15.3%	2.3%	26.2%[59 µM]
CO[C@H]1/C=C\O[C@@]2(C)Oc3c(C)c(O)c4c(O)c(c(C=NN5CCN(C6CCCC6)CC5)c(O)c4c3C2=O)NC(=O)C(C)=CC=C[C@H](C)[C@H](O)[C@@H](C)[C@@H](O)[C@@H](C)[C@H](OC(C)=O)[C@H]1C	nt	-1.9%	nt	?	nt
COc1cc(OC)cc(C(=O)NC(C(=O)Nc2ccc(N3CCOCC3)cc2)C(C)C)c1 (stereo not given)	nt	-2.4%	30.4%	-4.3%	50.1µM*
Cc1ccc(OCCC2CCN(C(=O)Cc3ccsc3)C2)cc1 (stereo not given)	nt	nt	nt	5.6%	nt
CC(C)(C)c1cc(-c2csc(Nc3ccccc3)[n+]2Cc2ccc(C(=O)O)cc2)cc(C(C)(C)C)c1O	13.5%	?	79.4µM*	nt	39.8µM*
Cc1cccc(OCC2(CNCc3cnn(C)c3)C[C@@H](O)[C@@H](O)C2)n1 (stereo not given in full)	nt	nt	nt	28.2µM*	nt
COc1ccc(N2CCN(C(=O)c3cc(-c4ccc(F)cc4)[nH]c3C)CC2)cc1	10.7%	-7.2%	-12.6%	0.0%	44.7µM*
COC(=O)c1ccc(/C=C(\C#N)C(=O)NC(C)c2ccccc2)cc1 (stereo not given)	31.6µM*	?	?	?	50.1µM*
CC1(C)CC(=O)C2=C(C1)Nc1nc(SCc3ccccc3)nn1C2c1cccs1 (stereo not given)	nt	nt	nt	16.3%	nt
